Experimental data: PubChem BioAssay (NCATS)
Records with an inconclusive call do not appear. Calls of active or inactive are those of the source. Unless noted, calls come from the whole dose curve; as a rule, active = well fitted curve in the direction sought with a large enough effect; inconclusive = small, poorly fitted or top-dose-only effect, or another doubt; inactive = no such curve, though single readings can be large; an effect the other way counts as inactive or inconclusive.

What was measured:
[1] = target: Lysosomal acid glucosylceramidase (Homo sapiens) (UniProt P04062); experiment: Glucocerebrosidase-p2 (AID 348; in the data active = potency below about 10 µM; note: potency is the fitted concentration of half-maximal effect); settings: purified GBA, blue fluorogenic substrate, 40 min
Procedure, shortened: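 Compounds titrated from 0.6 nM upwards against 0.2 nM enzyme in pH 5.9 citric acid/KH2PO4, taurocholate, tween-20; blue fluorogenic substrate 80 uM, 40 min room temperature, stopped and read Ex 365/Em 440 for AC50.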

[2] = AP1 Signaling Pathway (AID 357; active = well fitted curve in either direction with a large enough effect, not every such curve was filed as active;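 note: ME-180 reporter cells stimulated with EGF at its EC50 level; % is set by controls: 0 for no effect and ±100 for the full control effect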); settings: ME-180 AP-1-bla reporter, EGF-induced, beta-lactamase ratio, 5 h; at 7.69 µM (top of the series) unless noted
Procedure, shortened: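 Beta-lactamase reporter under AP-1 response element, ME-180 background. Stimulus: EC50 EGF. Compound exposure 5 h, 37 °C. Detection: CCF4, 2.5 h RT, 460/530 nm. Values: AC50 from titration.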

[3] = Stat Signaling Pathway (AID 446; active = well fitted curve in either direction with a large enough effect, not every such curve was filed as active;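 note: ME-180 cervical cancer cells given 40 pM IL-6 alongside compound; SIE-controlled beta-lactamase reporter measured as 460/530 nm FRET emission ratio; % is set by controls: 0 for no effect and ±100 for the full control effect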); settings: ME-180 SIE beta-lactamase reporter, IL-6 stimulated, 5 h; at 7.69 µM (top of the series) unless noted
Procedure, shortened: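 ME-180 SIE-bla cells; overnight plating; cpd + IL-6 40 pM, 5 h, 37 C; LiveBLAzer 2.5 h RT; 460/530 nm emission ratio. Normalized to 300 pM IL-6 and 125 nM JAK inhibitor controls.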

[4] = target: Glucocorticoid receptor (Homo sapiens) (UniProt P04150); experiment: GR-GFP Redistribution (AID 450;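 active = compounds whose dose series gives a full or clear partial fitted curve of increased nuclear translocation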; note: potency is the fitted concentration of half-maximal effect); settings: U2OS GR-GFP nuclear translocation, laser cytometry, 2 h
[5] = target: Glucocorticoid receptor (Homo sapiens) (UniProt P04150); experiment: GR-EFC Redistribution (AID 451; calls by dose curve; note: potency is the fitted concentration of half-maximal effect); settings: CHO-K1 GR-EFC translocation, beta-gal luminescence, 2 h
Procedure, shortened: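 CHO-K1 cells stably expressing nuclear-localized β-gal enzyme acceptor and GR fused C-terminally to the enzyme donor fragment; ligand-driven nuclear translocation restores β-gal by complementation. Compounds titrated up to 46 uM final, 2 h at 37 °C; luminescence read.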

[6] = target: Mitogen-activated protein kinase 10 (Mus musculus) (UniProt Q61831); experiment: JNK3 AlphaScreen Assay (AID 530; active = well fitted curve in either direction with a large enough effect, not every such curve was filed as active;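 note: kinase came from lysate of stimulated human HepG2 cells; signal reports phosphorylation of biotinylated GST-cJun 1-79 at Ser73 with 10 µM ATP; % is set by controls: 0 for no effect and ±100 for the full control effect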); settings: JNK3 lysate, c-Jun phosphorylation; series mostly up to 57.1 µM
Procedure, shortened: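 JNK3 came from HepG2 lysates pre-activated with IL-1beta and TNF-alpha and phosphorylated biotinylated GST-cJun (1-79) at 10 uM ATP, pH 7.6, room temperature. Compounds were titrated. AlphaScreen signal used anti-phospho-cJun (Ser73) antibody.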

[7] = target: 3',5'-cyclic-AMP phosphodiesterase 4B (Homo sapiens) (UniProt Q07343); experiment: qHTS Assay for Inhibitors of PDE-IV (AID 607; active = well fitted activation curve with a large enough effect in the main read-out, with a control signal flat, not every such curve was filed as active; note: % of control where 0% means no effect); settings: HEK293 ACTOne CNG channel cells, membrane potential fluorescence; series mostly up to 22.9 µM
Procedure, shortened: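 ACTOne HEK293 cells carry a modified cAMP-gated CNG channel and express endogenous PDE4; plated 1000 cells/well, compounds up to 22.9 uM final. Membrane-potential dye fluorescence (ex 535/em 590) was read; parental cells received 10 uM forskolin + 100 uM RO 20-1724.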

[8] = target: Cytochrome P450 3A4 (Homo sapiens) (UniProt P08684); experiment: qHTS Assay for Activators of Cytochrome P450 3A4 (AID 885); settings: recombinant CYP3A4, Luciferin-PPXE luminescence, 60 min; series mostly up to 57.1 µM; note: nearly all actives have a fitted effect of over 65% in size
Procedure, shortened: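 20nM CYP3A4 + 25uM Luciferin-PPXE (=KM), 200mM KPO4; cpd 10 min RT; NADPH regen, 60 min RT; stop w/ detection buffer, 20 min; luminescence. Normalized to 57 uM ketoconazole.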

[9] = Confirmatory qHTS for small molecule stabilizers of the endoplasmic reticulum resident proteome: Secreted ER Calcium Modulated Protein (SERCaMP) assay (AID 1508628); settings: SERCaMP secreted luciferase ER calcium/proteostasis reporter; series mostly up to 76.3 µM; note: nearly all actives have a fitted effect of over 40% in size; note: potency is the fitted concentration of half-maximal effect
Procedure, shortened: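 We seeded SH-SY5Y-GLuc-SERCaMP cells, added compounds (three concentrations in the primary run, eleven up to 76.6 uM in confirmation), incubated 16 h, depleted ER calcium with thapsigargin, and read luciferase 4 h later.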

[10] = target: Cytochrome P450 1A2 (Homo sapiens) (UniProt P05177); experiment: p450-cyp1a2 (AID 410; calls by dose curve; note: potency is the fitted concentration of half-maximal effect); settings: recombinant CYP1A2, luciferin-ME demethylation, luminescence; series mostly up to 57 µM
Procedure, shortened: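 Human CYP1A2 (20nM) demethylated Luciferin-ME at its Km (100uM) in 100mM KPO4. After 10 min compound preincubation, NADPH regeneration ran the reaction 60 min at room temperature. Luciferin was read by luminescence, normalized to 57 uM furafylline.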

[11] = qHTS Assay for Lipid Storage Modulators (AID 1519; calls by dose curve); settings: Drosophila S3 cells, BODIPY lipid droplet/cell ratio, laser cytometry, cells loaded with oleic acid; for activity change, negative = inhibition: at 57.5 µM (top of the series)
Procedure, shortened: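 Cells seeded at 5,000 per well were treated with compounds over a concentration series and loaded with oleic acid (400 uM, as added). Lipid droplet fluorescence (488 nm excitation, 500-530 nm channel) was read by laser-scanning cytometry and normalized to 20 uM Triacsin C.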

[12] = target: Dual specificity protein kinase CLK4 (Homo sapiens) (UniProt Q9HAZ1); experiment: qHTS Assay for Inhibitors of CDC-like Kinase 4 (Kinase-Glo Assay) (AID 1770); settings: recombinant Clk4, Kinase-Glo ATP depletion luminescence; series mostly up to 66.7 µM; note: nearly all actives have a fitted effect of over 65% in size; note: potency is the fitted concentration of half-maximal effect
Procedure, shortened: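 Readout: Kinase-Glo luminescence from ATP left after a 4.5 h room-temperature reaction of 25 nM Clk4 with 100 uM RS peptide and 1 uM ATP (final). Buffer: 25 mM Tris pH 7.5, 10 mM MgCl2.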

[13] = target: Dual specificity protein kinase CLK4 (Homo sapiens) (UniProt Q9HAZ1); experiment: qHTS Assay for Inhibitors of CDC-like Kinase 4 (ADP-Glo Assay) (AID 1771); settings: recombinant CLK4, ADP-Glo luminescence; series mostly up to 80 µM; note: % is set by controls: 0 for no effect and ±100 for the full control effect; nearly all actives have a fitted effect of over 70% in size
Procedure, shortened: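 Clk4 (25 nM) was incubated 1 hr at room temperature with 100 uM RS repeat peptide and 1 uM ATP in buffer with 2 mM MgCl2, 0.5 mM EGTA, 2.5 mM DTT. ADP formed was quantified by ADP-Glo luminescence.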

[14] = target: Dual specificity protein kinase CLK4 (Homo sapiens) (UniProt Q9HAZ1); experiment: qHTS Assay for Inhibitors of CDC-like Kinase 4 (ADP-FP Assay) (AID 1795); settings: Transcreener ADP fluorescence polarization; series mostly up to 50 µM;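 note: recombinant human CLK4 phosphorylating RS repeat peptide at 1 µM ATP; % is set by controls: 0 for no effect and ±100 for the full control effect; nearly all actives have a fitted effect of over 60% in size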
Procedure, shortened: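 FP readout: Orange Transcreener ADP2 tracer (4 nM) plus ADP antibody, read after 30 min at room temperature. Kinase step: 6.25 nM Clk4, 100 uM RS peptide, 1 uM ATP, pH 7.5, 1 h.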

[15] = target: Ubiquitin carboxyl-terminal hydrolase 1 (Homo sapiens) (UniProt O94782); experiment: Inhibitors of USP1/UAF1: Pilot qHTS (AID 504865); settings: purified USP1/UAF1, Ub-rhodamine cleavage fluorescence; series mostly up to 54.9 µM;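 note: rhodamine fluorescence freed from ubiquitin-rhodamine substrate followed over time; top concentration of the series differs between compounds; % is set by controls: 0 for no effect and ±100 for the full control effect; nearly all actives have a fitted effect of over 35% in size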
Procedure, shortened: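 1nM USP1/UAF1 + cpd, 15 min RT; start w/ Ub-Rho 150nM final; kinetic FL 480/540 nm, 6 reads q60 s. Buffer 50mM HEPES pH 7.8, 0.5mM EDTA, 1mM TCEP, 0.01% Tween-20, 0.1 mg/ml BSA.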

[16] = Cell Viability qHTS for small molecule stabilizers of the endoplasmic reticulum resident proteome (AID 1508629); settings: cell viability counter-screen, 100 nM thapsigargin for final 4 h;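 note: human SH-SY5Y neuroblastoma cells carrying the GLuc-SERCaMP reporter; compound exposure about 46 h in total before the viability read; % is set by controls: 0 for no effect and ±100 for the full control effect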
[17] = NFAT Signaling Pathway (AID 444; active = well fitted curve in either direction with a large enough effect, not every such curve was filed as active); settings: Jurkat NFAT-bla M1, carbachol, beta-lactamase ratio, 5 h; at 7.69 µM (top of the series) unless noted
Procedure, shortened: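 Jurkat cells carrying an NFAT-driven β-lactamase reporter and co-transfected muscarinic M1 receptor were treated with compound plus carbachol (1 uM final, an EC50 level) for 5 h at 37 °C. CCF4 loading followed for 1 h at RT; 460/530 nm ratio gave %activity.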

[18] = target: Cytochrome P450 3A4 (Homo sapiens) (UniProt P08684); experiment: qHTS Assay for Inhibitors and Substrates of Cytochrome P450 3A4 (AID 884); settings: recombinant CYP3A4, Luciferin-PPXE luminescence; series mostly up to 57.1 µM; note: % is set by controls: 0 for no effect and ±100 for the full control effect; nearly all actives have a fitted effect of over 50% in size
Procedure, shortened: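 20 nM human CYP3A4 with 25 uM Luciferin-PPXE (at KM) in 200 mM KPO4, preincubated 10 min with compound; NADPH regeneration started a 60 min RT reaction. Luciferin detected by luminescence, normalized to 57 uM ketoconazole as full inhibition.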

[19] = measured here: cell count channel max response
[20] = measured here: lipid channel max response

Sequence of Glucocorticoid receptor (Homo sapiens) (P04150 whole entry, looked up, the tested form may be a part): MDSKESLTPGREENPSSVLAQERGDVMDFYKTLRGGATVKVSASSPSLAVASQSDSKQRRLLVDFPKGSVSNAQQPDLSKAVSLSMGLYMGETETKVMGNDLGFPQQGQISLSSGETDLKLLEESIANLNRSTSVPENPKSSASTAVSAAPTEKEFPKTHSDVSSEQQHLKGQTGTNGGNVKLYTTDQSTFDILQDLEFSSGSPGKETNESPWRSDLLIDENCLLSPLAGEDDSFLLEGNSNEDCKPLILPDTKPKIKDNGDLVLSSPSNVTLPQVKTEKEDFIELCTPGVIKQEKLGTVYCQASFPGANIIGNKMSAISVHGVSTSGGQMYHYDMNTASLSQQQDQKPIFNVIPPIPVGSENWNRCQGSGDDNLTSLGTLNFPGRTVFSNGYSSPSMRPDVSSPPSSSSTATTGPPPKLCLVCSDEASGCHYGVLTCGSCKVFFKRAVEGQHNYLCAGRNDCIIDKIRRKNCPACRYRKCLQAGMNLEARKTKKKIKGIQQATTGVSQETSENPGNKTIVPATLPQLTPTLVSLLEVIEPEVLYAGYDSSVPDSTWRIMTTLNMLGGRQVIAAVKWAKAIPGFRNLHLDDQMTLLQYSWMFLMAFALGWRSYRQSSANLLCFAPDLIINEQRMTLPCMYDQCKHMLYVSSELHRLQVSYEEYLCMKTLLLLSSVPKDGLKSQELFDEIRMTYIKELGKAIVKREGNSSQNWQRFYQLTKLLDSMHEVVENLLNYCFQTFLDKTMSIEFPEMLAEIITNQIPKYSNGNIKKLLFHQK
Sequence of Cytochrome P450 1A2 (Homo sapiens) (P05177 whole entry, looked up): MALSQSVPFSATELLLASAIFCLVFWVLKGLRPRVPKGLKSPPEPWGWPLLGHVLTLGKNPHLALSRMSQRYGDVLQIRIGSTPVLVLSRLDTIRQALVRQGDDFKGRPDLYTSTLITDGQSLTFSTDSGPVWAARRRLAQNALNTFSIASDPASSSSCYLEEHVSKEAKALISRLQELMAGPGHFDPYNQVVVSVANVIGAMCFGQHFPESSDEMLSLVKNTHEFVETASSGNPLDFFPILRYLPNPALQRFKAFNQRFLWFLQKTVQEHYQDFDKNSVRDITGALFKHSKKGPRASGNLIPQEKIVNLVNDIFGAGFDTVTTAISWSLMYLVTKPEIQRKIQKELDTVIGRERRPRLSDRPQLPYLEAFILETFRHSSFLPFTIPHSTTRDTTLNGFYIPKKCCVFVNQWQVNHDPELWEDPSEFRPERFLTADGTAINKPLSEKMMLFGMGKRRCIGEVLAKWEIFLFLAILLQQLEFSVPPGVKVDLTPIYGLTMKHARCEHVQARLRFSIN
Sequence of 3',5'-cyclic-AMP phosphodiesterase 4B (Homo sapiens) (Q07343 whole entry, looked up): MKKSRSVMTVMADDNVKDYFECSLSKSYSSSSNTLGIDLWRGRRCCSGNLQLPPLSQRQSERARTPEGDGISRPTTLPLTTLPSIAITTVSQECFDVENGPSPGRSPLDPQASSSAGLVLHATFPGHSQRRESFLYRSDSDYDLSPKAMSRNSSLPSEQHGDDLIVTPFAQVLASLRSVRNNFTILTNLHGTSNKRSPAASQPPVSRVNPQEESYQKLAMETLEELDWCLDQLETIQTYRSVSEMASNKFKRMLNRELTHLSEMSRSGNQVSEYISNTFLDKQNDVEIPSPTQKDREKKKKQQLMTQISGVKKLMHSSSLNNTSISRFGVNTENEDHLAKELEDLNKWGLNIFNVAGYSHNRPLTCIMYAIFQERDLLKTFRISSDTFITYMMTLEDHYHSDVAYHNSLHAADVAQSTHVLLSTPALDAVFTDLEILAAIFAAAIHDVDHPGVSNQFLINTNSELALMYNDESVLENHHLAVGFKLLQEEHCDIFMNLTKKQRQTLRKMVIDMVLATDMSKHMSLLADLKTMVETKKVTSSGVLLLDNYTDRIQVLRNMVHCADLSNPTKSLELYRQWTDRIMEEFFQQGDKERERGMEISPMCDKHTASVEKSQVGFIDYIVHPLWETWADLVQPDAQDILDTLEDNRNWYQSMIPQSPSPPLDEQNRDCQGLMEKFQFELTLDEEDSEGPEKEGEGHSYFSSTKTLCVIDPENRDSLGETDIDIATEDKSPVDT
Sequence of Cytochrome P450 3A4 (Homo sapiens) (P08684 whole entry, looked up): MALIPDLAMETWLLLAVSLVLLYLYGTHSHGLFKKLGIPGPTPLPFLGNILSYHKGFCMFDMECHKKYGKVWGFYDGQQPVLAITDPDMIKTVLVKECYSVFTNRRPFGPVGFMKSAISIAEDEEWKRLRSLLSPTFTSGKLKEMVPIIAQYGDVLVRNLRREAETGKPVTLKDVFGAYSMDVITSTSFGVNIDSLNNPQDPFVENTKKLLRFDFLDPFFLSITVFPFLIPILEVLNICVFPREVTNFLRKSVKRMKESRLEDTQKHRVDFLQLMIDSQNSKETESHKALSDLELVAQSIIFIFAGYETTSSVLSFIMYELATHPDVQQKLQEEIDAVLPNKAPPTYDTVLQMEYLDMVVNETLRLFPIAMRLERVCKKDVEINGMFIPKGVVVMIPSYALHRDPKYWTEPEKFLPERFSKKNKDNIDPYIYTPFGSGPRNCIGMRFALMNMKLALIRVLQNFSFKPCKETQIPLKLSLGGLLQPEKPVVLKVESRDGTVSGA
Sequence of Lysosomal acid glucosylceramidase (Homo sapiens) (P04062 whole entry, looked up): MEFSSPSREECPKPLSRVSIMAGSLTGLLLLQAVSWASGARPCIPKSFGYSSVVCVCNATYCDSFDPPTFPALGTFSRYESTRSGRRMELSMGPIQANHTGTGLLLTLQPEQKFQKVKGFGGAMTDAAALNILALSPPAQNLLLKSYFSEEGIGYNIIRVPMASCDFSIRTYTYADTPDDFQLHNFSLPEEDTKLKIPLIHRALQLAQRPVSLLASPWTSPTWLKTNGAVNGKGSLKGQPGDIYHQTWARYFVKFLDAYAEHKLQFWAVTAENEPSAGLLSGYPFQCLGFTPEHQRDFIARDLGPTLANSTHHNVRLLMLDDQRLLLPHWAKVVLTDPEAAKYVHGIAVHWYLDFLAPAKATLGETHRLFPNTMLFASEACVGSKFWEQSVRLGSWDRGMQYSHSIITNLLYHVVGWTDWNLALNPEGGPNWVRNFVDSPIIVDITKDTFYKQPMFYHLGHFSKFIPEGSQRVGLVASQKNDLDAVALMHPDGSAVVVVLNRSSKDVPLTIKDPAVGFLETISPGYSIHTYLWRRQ
Sequence of Ubiquitin carboxyl-terminal hydrolase 1 (Homo sapiens) (O94782 whole entry, looked up): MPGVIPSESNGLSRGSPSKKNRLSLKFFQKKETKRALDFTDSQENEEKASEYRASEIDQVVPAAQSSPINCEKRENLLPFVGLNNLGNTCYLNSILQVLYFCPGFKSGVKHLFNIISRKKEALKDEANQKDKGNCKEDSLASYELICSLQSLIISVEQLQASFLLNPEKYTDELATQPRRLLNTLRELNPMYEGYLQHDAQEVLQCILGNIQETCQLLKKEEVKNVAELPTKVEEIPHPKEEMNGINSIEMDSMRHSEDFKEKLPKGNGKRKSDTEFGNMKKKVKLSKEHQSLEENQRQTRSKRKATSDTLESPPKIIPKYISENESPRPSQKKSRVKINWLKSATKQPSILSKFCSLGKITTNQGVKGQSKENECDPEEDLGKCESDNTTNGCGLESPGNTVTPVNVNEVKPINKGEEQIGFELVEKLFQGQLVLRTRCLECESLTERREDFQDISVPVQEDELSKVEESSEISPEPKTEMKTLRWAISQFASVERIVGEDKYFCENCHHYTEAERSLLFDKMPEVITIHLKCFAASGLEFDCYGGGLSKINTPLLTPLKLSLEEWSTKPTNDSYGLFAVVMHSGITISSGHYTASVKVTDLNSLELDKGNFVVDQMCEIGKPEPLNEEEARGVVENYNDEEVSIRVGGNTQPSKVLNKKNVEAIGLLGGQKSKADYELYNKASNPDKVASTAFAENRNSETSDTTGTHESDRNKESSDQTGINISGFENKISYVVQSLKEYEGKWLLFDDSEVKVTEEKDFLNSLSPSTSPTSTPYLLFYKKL
Sequence of Dual specificity protein kinase CLK4 (Homo sapiens) (Q9HAZ1 whole entry, looked up): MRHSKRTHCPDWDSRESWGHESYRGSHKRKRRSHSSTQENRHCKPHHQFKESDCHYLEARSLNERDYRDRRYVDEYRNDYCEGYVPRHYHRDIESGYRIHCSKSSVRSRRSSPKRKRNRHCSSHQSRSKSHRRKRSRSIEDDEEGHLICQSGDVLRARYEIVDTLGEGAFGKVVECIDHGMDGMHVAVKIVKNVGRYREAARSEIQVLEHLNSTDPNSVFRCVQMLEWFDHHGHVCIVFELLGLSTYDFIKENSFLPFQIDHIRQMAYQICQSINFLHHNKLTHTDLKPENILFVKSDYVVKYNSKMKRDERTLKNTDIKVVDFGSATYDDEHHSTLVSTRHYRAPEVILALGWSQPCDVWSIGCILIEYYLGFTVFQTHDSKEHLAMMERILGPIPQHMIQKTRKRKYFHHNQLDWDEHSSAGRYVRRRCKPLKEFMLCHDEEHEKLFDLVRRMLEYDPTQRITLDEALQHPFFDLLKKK

O=c1cnc2cnc(N3CCNCC3)nc2n1Cc1cccs1
inactive: Potency [1] > 11.4 µM | activity change, negative = inhibition [2] -4.82% | activity, negative = inhibition [3] 0.322% | Potency [4] > 9.22 µM | Potency [5] > 46 µM | outcome [6] | Potency [7] | Potency [8]
active: Potency [9] 31.6 µM

COc1ccc(-c2nc3cnc(N4CCNCC4)nc3n(CCc3ccccc3)c2=O)cc1
-3.35%: max response [11, 19]
inactive: Potency [1] > 11.4 µM | Potency [4] > 9.22 µM | Potency [5] > 46 µM | Potency [7] | Potency [8] | activity change, negative = inhibition [11] -10.5% | Potency [9]
active: activity change, negative = inhibition [2] 111% [activator] | Potency [10] 15.8 µM
-12.2%: max response [11, 20]

COc1ccc(-n2c(=O)c(-c3ccccc3)nc3cnc(N4CCNCC4)nc32)cc1
inactive: Potency [1] > 11.4 µM | Potency [5] > 46 µM | outcome [6] | Potency [7] | Potency [12] | Potency [13] | Potency [14] | Potency [15] | max response [16] 0.755%
active: Potency [10] 15.8 µM

CN(C)c1ncc2ncc(=O)n(CCc3ccccc3)c2n1
inactive: Potency [1] > 11.4 µM | activity change, negative = inhibition [2] -21.4% | activity change, negative = inhibition [17] -10.8% | activity, negative = inhibition [3] -10.8% | Potency [4] > 9.22 µM | Potency [5] > 46 µM | outcome [6] | Potency [15]
active: Potency [10] 0.794 µM | Potency [12] 6.31 µM | Potency [9] 39.8 µM

CN1CCN(c2ncc3nc(-c4ccccc4)c(=O)n(-c4ccccc4)c3n2)CC1
inactive: Potency [1] > 11.4 µM | Potency [4] > 9.22 µM | Potency [5] > 46 µM | outcome [6] | Potency [7]
active: Potency [9] 25.1 µM

O=C(c1cc(C(F)(F)F)cc(C(F)(F)F)c1)N1CCC2(CC1)CCN(c1ccncc1)CC2
inactive: Potency [1] > 11.4 µM | activity change, negative = inhibition [2] 24.2% | activity, negative = inhibition [3] 16.4% | Potency [5] > 46 µM | outcome [6] | Potency [18] | activity change, negative = inhibition [11] 0.636% | Potency [9]
0.493%: max response [11, 20]
-1.35%: max response [11, 19]

CN(C)c1nccc(N(Cc2ccccc2)Cc2ccccc2)c1C#N
inactive: max response [16] -2.77%

CN1CCN(c2ncncc2-c2ccccc2C(F)(F)F)CC1
29.8%: max response [11, 20]
25.9%: max response [11, 19]
inactive: Potency [1] > 11.4 µM | activity change, negative = inhibition [2] 1.62% | activity, negative = inhibition [3] 0.819% | Potency [4] > 46 µM | Potency [5] > 46 µM | outcome [6] | Potency [7] | Potency [8] | activity change, negative = inhibition [11] 6.69% | Potency [12] | Potency [13] | Potency [14] | Potency [15] | max response [16] 18.7%
active: Potency [10] 31.6 µM
